Reference: the supplement of paper PMC10849652
About 7,900 targets were measured; listed, in parts, are those with a hit and a random draw of the rest. About 0.6% of all pairs of compound and target were hits.

How the values were obtained:
Test in all cases: log2 fold change, soluble protein after heating vs DMSO (PISA); higher = thermal stabilisation; K562 cells, 10 uM, 30 min; active = over 0.2 and 3.5 SD of the protein, either way, in both replicates (recomputed)
[1] = compound: CS(=O)(=O)c1ccc(-c2cnc(N)c(C(=O)Nc3ccccc3)n2)cc1
Summary of the method: (§1)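 Soluble protein was defined as the supernatant after 21,000xg for 90 min. It came from K562 cells at 2×10^6 cells/mL given 10 μM compound for 30 min, heated in aliquots for 3 min across 48°C-58°C, pooled, and extracted in PBS with 0.5% NP-40 at 4°C, and was quantified by TMTpro 16plex LC-MS/MS with equalised channel sums. Thermal stability against control samples, from duplicates, is reported as log2 fold change.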

crizotinib = compound: C[C@@H](Oc1cc(-c2cnn(C3CCNCC3)c2)cnc1N)c1c(Cl)ccc(F)c1Cl [crizotinib]
Summary of the method: as §1

[2] = compound: C[C@@H]1COCCN1C2=NC(=NC(=C2)C3(CC3)S(=O)(=O)C)C4=C5C=CNC5=CC=C4
Summary of the method: as §1

[3] = compound: C[C@H](C1=CC=C(C=C1)C(=O)NC2=C3C=CNC3=NC=C2)N
Summary of the method: as §1

duvelisib = compound: C[C@H](Nc1ncnc2nc[nH]c12)c1cc2cccc(Cl)c2c(=O)n1-c1ccccc1 [duvelisib]
Summary of the method: as §1

[4] = compound: Cc1cc(SCc2sc(-c3ccc(C(F)(F)F)cc3)nc2C)ccc1OCC(=O)O
Summary of the method: as §1

doramapimod = compound: Cc1ccc(-n2nc(C(C)(C)C)cc2NC(=O)Nc2ccc(OCCN3CCOCC3)c3ccccc23)cc1 [doramapimod]
Summary of the method: as §1

bafetinib = compound: Cc1ccc(NC(=O)c2ccc(CN3CC[C@H](N(C)C)C3)c(C(F)(F)F)c2)cc1Nc1nccc(-c2cncnc2)n1 [bafetinib]
Summary of the method: as §1

nilotinib = compound: Cc1cn(-c2cc(NC(=O)c3ccc(C)c(Nc4nccc(-c5cccnc5)n4)c3)cc(C(F)(F)F)c2)cn1 [nilotinib]
Summary of the method: as §1

[5] = compound: Cc1nc(Nc2n[nH]c3c2CN(C(=O)N[C@H](CN(C)C)c2ccccc2)C3(C)C)c2sccc2n1
Summary of the method: as §1

dasatinib = compound: Cc1nc(Nc2ncc(C(=O)Nc3c(C)cccc3Cl)s2)cc(N2CCN(CCO)CC2)n1 [dasatinib]
Summary of the method: as §1

[6] = compound: Cc1ncc(-c2ccnc(Nc3ccc(S(C)(=O)=O)cc3)n2)n1C(C)C
Summary of the method: as §1

[7] = compound: Cn1cc(-c2ccc3c(c2)CCN3C(=O)Cc2cccc(C(F)(F)F)c2)c2c(N)ncnc21
Summary of the method: as §1

tipifarnib = compound: Cn1cncc1[C@@](N)(c1ccc(Cl)cc1)c1ccc2c(c1)c(-c1cccc(Cl)c1)cc(=O)n2C [tipifarnib]
Summary of the method: as §1

mubritinib = compound: FC(F)(F)c1ccc(/C=C/c2nc(COc3ccc(CCCCn4ccnn4)cc3)co2)cc1 [mubritinib]
Summary of the method: as §1

gandotinib = compound: Cc1cc(Nc2cc(CN3CCOCC3)c3nc(C)c(Cc4ccc(Cl)cc4F)n3n2)n[nH]1 [gandotinib]
Summary of the method: as §1

tozasertib = compound: Cc1cc(Nc2cc(N3CCN(C)CC3)nc(Sc3ccc(NC(=O)C4CC4)cc3)n2)n[nH]1 [tozasertib]
Summary of the method: as §1

ispinesib = compound: Cc1ccc(C(=O)N(CCCN)[C@@H](c2nc3cc(Cl)ccc3c(=O)n2Cc2ccccc2)C(C)C)cc1 [ispinesib]
Summary of the method: as §1

[8] = compound: Cc1cccc(CC(=O)N2CCc3c2ccc(-c2cn(C)c4ncnc(N)c24)c3F)n1
Summary of the method: as §1

[9] = compound: Cn1cc(-c2ccc3nnc(C(F)(F)c4ccc5ncccc5c4)n3n2)cn1
Summary of the method: as §1

Measured: log2 fold change

AP4S1 (UniProt Q9Y587)
Sequence of UniProt Q9Y587 (Q9Y587 whole entry, looked up): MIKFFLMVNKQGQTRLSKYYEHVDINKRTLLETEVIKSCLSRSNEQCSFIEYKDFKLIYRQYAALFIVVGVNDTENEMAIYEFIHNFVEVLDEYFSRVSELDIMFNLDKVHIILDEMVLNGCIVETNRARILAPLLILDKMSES
inactive: [1] -0.027 | crizotinib -0.028 | [2] 0.065 | [3] 0.133 | duvelisib -0.122 | [4] 0.013 | doramapimod -0.088 | bafetinib 0.068 | nilotinib -0.015 | [5] -0.016 | dasatinib -0.036 | [6] 0.072 | [7] -0.103 | tipifarnib 0.076 | mubritinib -0.013

BZW1 isoform 3 (UniProt Q7L1Q6)
Sequence of UniProt Q7L1Q6 (Q7L1Q6 whole entry, looked up): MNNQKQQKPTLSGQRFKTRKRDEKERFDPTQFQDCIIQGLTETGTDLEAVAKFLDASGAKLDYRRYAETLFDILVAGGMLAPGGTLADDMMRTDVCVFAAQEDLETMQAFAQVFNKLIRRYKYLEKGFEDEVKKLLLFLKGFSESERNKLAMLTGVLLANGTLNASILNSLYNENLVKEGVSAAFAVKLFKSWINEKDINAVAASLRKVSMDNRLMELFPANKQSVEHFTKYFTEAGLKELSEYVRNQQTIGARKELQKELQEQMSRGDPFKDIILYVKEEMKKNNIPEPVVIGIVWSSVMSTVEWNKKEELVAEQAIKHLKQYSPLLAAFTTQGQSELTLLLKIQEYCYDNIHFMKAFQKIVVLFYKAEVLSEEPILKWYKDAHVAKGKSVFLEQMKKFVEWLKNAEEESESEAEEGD
inactive: [1] 0.007 | crizotinib -0.426 | [2] 0.007 | [3] 0.051 | duvelisib -0.03 | gandotinib -0.189 | tozasertib 0.054 | [4] 0.181 | doramapimod -0.008 | ispinesib -0.209 | bafetinib 0.002 | [8] 0.167 | nilotinib -0.124 | [5] -0.138 | dasatinib -0.283 | [6] 0.03 | [7] 0.017 | [9] 0.011 | tipifarnib -0.364 | mubritinib 0.089

BDH2 (UniProt Q9BUT1)
inactive: [1] 0.035 | crizotinib 0.243 | [3] -0.215 | duvelisib -0.01 | gandotinib 0.011 | [4] 0.067 | doramapimod -0.053 | ispinesib 0.053 | bafetinib 0.114 | [8] 0.069 | dasatinib 0.031 | [7] 0.063 | [9] -0.032 | tipifarnib 0.017 | mubritinib 0.274

AGAP3 isoform 4 (UniProt Q96P47)
Sequence of UniProt Q96P47 (Q96P47 whole entry, looked up): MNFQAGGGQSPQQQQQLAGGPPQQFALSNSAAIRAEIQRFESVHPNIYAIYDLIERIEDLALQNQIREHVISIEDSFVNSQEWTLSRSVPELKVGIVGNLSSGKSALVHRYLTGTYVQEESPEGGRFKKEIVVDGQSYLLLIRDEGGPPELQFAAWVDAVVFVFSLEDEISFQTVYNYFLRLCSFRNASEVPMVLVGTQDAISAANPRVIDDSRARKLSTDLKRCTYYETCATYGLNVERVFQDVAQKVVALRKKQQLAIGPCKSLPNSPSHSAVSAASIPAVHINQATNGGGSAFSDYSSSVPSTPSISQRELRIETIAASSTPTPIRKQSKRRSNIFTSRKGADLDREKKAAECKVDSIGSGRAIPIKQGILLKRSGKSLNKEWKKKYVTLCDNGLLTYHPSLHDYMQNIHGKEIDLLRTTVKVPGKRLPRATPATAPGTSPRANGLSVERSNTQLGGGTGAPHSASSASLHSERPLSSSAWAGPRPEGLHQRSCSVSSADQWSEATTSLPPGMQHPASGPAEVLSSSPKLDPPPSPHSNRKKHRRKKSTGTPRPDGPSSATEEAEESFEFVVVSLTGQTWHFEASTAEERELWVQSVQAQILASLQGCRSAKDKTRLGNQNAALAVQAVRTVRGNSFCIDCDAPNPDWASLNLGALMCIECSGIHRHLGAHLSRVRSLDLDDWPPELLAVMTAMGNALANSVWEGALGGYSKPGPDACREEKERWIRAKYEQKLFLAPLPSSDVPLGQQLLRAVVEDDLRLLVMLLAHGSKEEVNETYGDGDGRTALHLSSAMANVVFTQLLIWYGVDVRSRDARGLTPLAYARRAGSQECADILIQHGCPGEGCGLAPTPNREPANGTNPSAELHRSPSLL
inactive: [1] -0.041 | crizotinib -0.231 | [2] -0.133 | [3] 0.07 | tozasertib 0.183 | doramapimod 0.125 | ispinesib -0.069 | bafetinib -0.144 | nilotinib 0.138 | [5] -0.016 | [6] -0.049 | [7] -0.077 | [9] -0.082 | tipifarnib -0.012 | mubritinib -0.156

BRAF (UniProt P15056)
Sequence of UniProt P15056 (P15056 whole entry, looked up): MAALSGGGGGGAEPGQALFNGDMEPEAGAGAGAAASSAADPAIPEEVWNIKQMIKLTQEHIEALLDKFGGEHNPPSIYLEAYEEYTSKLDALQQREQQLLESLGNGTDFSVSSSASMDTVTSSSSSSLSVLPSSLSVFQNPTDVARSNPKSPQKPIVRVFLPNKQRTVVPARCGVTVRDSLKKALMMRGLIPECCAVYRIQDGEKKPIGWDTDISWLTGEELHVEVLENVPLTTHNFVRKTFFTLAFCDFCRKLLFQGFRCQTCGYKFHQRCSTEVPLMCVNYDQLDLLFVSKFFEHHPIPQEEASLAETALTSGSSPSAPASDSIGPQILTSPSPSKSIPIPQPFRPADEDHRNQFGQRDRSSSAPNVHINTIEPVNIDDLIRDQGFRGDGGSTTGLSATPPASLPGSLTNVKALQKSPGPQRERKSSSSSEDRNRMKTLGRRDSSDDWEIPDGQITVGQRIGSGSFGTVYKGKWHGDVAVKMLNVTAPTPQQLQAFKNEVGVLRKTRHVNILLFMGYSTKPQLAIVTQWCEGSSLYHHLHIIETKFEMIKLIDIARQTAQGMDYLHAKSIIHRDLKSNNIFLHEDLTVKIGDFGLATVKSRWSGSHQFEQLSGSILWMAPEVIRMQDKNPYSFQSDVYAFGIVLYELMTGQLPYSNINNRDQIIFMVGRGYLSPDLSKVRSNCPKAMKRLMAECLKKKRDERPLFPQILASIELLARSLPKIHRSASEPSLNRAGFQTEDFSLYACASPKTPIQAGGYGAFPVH
inactive: [1] 0.006 | crizotinib 0.023 | [2] 0.034 | [3] -0.072 | duvelisib -0.014 | gandotinib -0.013 | tozasertib -0.004 | [4] -0.014 | ispinesib -0.024 | bafetinib 0.067 | [8] 0.019 | [5] -0.099 | [6] -0.014 | [7] 0.03 | [9] 0.01 | tipifarnib -0.034 | mubritinib -0.059

AK6 (UniProt Q9Y3D8)
Sequence of UniProt Q9Y3D8 (Q9Y3D8 whole entry, looked up): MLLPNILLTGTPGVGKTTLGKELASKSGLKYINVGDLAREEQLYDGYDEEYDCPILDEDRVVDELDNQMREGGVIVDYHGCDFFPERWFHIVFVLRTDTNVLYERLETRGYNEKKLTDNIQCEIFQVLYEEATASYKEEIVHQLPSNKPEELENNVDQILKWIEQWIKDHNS
inactive: [1] 0.151 | crizotinib -0.156 | [2] 0.175 | [3] 0.115 | duvelisib 0.075 | gandotinib -0.049 | tozasertib 0.036 | [4] 0.065 | doramapimod 0.008 | ispinesib -0.085 | bafetinib 0.021 | [8] -0.018 | nilotinib -0.141 | [5] -0.143 | dasatinib -0.288 | [6] -0.015 | [7] 0 | [9] 0.025 | tipifarnib -0.144 | mubritinib -0.114

AP2M1 (UniProt C9JTK4)
inactive: [1] 0.105 | crizotinib 0.048 | [2] 0.158 | [3] 0.08 | duvelisib 0.147 | tozasertib 0.057 | [4] -0.03 | doramapimod 0.032 | bafetinib -0.174 | nilotinib -0.02 | [5] 0.212 | dasatinib 0.029 | [6] -0.161 | [7] -0.17 | mubritinib 0.08

BRD8 isoform 2 (UniProt Q9H0E9)
Sequence of UniProt Q9H0E9 (Q9H0E9 whole entry, looked up): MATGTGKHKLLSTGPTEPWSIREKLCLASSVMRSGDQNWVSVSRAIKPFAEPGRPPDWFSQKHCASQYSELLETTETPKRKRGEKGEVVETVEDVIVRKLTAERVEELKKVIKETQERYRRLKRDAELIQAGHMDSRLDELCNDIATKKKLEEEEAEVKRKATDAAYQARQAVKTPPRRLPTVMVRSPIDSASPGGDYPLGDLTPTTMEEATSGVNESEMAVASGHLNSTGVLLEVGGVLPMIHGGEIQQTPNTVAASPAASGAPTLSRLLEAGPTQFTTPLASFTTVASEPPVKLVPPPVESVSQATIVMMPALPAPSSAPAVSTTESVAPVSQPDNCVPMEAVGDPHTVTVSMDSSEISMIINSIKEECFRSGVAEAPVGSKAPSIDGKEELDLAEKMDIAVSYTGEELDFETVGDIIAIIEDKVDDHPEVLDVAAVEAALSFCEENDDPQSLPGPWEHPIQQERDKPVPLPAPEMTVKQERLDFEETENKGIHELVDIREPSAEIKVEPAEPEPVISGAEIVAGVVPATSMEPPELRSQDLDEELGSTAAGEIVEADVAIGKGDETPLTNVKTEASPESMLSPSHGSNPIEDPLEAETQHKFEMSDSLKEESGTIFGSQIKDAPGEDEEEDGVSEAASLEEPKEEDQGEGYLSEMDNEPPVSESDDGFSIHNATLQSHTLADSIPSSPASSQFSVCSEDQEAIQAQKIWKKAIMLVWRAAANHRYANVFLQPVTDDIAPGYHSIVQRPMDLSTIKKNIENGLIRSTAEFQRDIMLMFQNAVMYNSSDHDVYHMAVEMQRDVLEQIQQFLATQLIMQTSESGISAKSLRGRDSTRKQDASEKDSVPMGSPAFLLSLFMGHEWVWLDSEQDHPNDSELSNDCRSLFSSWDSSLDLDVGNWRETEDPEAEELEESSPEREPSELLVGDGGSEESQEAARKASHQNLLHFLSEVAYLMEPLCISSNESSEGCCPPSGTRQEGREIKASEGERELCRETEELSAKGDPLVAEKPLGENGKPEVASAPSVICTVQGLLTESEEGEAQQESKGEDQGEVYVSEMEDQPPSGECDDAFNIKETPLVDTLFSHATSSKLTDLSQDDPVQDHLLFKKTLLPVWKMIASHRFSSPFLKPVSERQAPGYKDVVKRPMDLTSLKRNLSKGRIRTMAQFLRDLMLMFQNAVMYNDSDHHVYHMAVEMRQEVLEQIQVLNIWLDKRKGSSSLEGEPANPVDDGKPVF
inactive: [1] -0.134 | crizotinib 0.044 | [2] -0.11 | [3] 0.042 | duvelisib 0.037 | gandotinib 0.113 | tozasertib 0.004 | [4] -0.012 | doramapimod 0.04 | ispinesib 0.061 | bafetinib -0.057 | [8] 0.064 | dasatinib -0.136 | [7] -0.022 | [9] -0.038 | tipifarnib -0.038

AMD1 (UniProt P17707)
inactive: [1] -0.058 | crizotinib 0.059 | [2] 0.035 | gandotinib 0.043 | tozasertib 0.105 | doramapimod -0.07 | ispinesib 0.008 | bafetinib 0.091 | [8] -0.141 | nilotinib -0.089 | [5] 0.001 | [6] -0.037 | [9] -0.071 | tipifarnib -0.022 | mubritinib 0.056

ABHD11 (UniProt Q8NFV4)
Sequence of UniProt Q8NFV4 (Q8NFV4 whole entry, looked up): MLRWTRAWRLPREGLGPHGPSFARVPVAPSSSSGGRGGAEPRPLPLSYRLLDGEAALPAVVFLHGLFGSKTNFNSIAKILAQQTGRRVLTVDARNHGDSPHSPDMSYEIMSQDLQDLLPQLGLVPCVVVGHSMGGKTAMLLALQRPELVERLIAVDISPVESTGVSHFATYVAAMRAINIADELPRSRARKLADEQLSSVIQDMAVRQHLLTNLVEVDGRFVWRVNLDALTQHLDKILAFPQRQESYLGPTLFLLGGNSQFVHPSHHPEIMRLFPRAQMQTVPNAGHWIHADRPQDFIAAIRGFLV
active: [2] 0.309 | gandotinib 0.389
inactive: crizotinib 0.149 | [3] 0.057 | duvelisib 0.144 | tozasertib -0.039 | [4] -0.003 | doramapimod 0.028 | ispinesib 0.029 | bafetinib 0.011 | [8] 0.175 | nilotinib 0.003 | [5] -0.006 | dasatinib 0.073 | [6] 0.083 | [7] 0.024 | [9] 0.025 | tipifarnib 0.174 | mubritinib -0.235

ALDH2 isoform 2 (UniProt P05091)
inactive: [1] 0.209 | [2] 0.244 | gandotinib -0.027 | tozasertib -0.224 | ispinesib -0.214 | bafetinib -0.029 | [8] -0.124 | [9] 0.244 | tipifarnib 0.015

BRD4 (UniProt O60885)
inactive: [1] 0.081 | [2] 0.288 | [3] -0.009 | duvelisib 0.207 | gandotinib -0.034 | tozasertib 0.033 | [4] -0.044 | ispinesib -0.022 | bafetinib 0.067 | [8] 0.054 | nilotinib -0.144 | [5] 0.017 | dasatinib -0.094 | [6] -0.233 | [7] 0.011 | [9] -0.046 | tipifarnib -0.09 | mubritinib 0.032

AKNA (UniProt Q7Z591)
inactive: [1] -0.015 | [3] -0.02 | [7] -0.134 | tipifarnib 0.215

ATXN3 isoform 1 (UniProt P54252)
inactive: crizotinib -0.028 | [3] 0.076 | gandotinib -0.028 | tozasertib -0.163 | doramapimod 0.087 | ispinesib -0.043 | bafetinib 0.03 | [8] 0.021 | nilotinib -0.038 | [5] -0.11 | [6] -0.021 | [7] 0.001 | [9] 0.033 | tipifarnib 0.026 | mubritinib 0.018

ARMC8 isoform 6 (UniProt Q8IUR7)
inactive: bafetinib -0.012 | nilotinib -0.034 | [5] -0.079 | [6] -0.052

BSCL2 isoform 4 (UniProt Q96G97)
inactive: [2] 0.05 | [3] -0.007 | duvelisib 0.129 | gandotinib -0.086 | tozasertib 0.008 | [4] 0.111 | bafetinib -0.225 | [8] -0.041 | nilotinib 0.101 | [5] 0.026 | dasatinib -0.14 | [6] 0.116 | [7] 0.002 | tipifarnib 0.109 | mubritinib 0.133

ARHGAP4 isoform 2 (UniProt P98171)
active: bafetinib 0.709
inactive: [1] 0.023 | [3] 0.212 | duvelisib -0.202 | tozasertib 0.105 | [4] 0.131 | ispinesib -0.111 | nilotinib -0.137 | [5] 0.436 | dasatinib -0.097 | [6] -0.174 | [7] -0.06 | [9] -0.046 | tipifarnib 0.161 | mubritinib -0.164

ADD2 isoform 9 (UniProt P35612)
Sequence of UniProt P35612 (P35612 whole entry, looked up): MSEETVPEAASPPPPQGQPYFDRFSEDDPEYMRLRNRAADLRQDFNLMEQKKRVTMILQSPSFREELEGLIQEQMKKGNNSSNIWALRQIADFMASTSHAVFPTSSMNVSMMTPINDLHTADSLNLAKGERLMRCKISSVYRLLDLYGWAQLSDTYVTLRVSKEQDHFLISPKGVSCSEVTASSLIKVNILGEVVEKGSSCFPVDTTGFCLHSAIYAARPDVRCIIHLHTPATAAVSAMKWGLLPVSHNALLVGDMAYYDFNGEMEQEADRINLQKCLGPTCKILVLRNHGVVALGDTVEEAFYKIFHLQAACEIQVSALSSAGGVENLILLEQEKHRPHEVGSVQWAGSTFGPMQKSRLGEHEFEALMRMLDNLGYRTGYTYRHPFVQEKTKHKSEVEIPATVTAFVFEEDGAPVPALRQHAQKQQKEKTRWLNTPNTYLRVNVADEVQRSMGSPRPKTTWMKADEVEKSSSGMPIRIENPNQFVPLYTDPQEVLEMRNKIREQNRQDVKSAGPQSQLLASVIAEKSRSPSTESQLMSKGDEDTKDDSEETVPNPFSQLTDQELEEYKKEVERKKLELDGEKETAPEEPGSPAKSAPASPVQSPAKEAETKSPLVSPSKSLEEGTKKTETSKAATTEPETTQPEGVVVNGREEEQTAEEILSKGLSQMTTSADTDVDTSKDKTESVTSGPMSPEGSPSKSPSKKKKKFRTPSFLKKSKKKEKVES
inactive: [1] -0.067 | ispinesib 0.04 | bafetinib 0.021 | [9] -0.002 | tipifarnib 0.149 | mubritinib -0.125

AUNIP isoform 2 (UniProt Q9H7T9)
Sequence of UniProt Q9H7T9 (Q9H7T9 whole entry, looked up): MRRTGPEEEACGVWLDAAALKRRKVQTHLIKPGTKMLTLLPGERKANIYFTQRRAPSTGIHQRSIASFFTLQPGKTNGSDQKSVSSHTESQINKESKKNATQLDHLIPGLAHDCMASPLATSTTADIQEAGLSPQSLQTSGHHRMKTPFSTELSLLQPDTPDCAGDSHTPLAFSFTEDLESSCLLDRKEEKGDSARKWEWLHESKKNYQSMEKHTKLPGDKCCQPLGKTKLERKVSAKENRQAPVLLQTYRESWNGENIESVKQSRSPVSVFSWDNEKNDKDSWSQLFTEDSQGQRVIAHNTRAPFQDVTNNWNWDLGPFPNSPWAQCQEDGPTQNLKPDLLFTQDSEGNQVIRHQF
inactive: [1] 0.117 | [3] -0.007 | duvelisib 0.157 | tozasertib -0.203 | [4] 0.056 | dasatinib -0.284 | [7] -0.006
active: tipifarnib -0.844

AUH (UniProt Q13825)
inactive: crizotinib -0.301 | [3] -0.105 | duvelisib -0.036 | gandotinib -0.127 | tozasertib -0.098 | [4] 0.135 | doramapimod 0.071 | ispinesib -0.069 | bafetinib -0.102 | [8] 0.024 | dasatinib 0.145 | [7] -0.072 | [9] 0.007 | tipifarnib -0.011 | mubritinib 0.048

ADD1 isoform 4 (UniProt P35611)
inactive: crizotinib 0.152 | [2] -0.213 | [3] 0.186 | gandotinib -0.153 | doramapimod -0.075 | bafetinib -0.034 | [8] 0.033 | [7] 0.114

AP2S1 (UniProt M0QZ21)
inactive: tozasertib -0.253

ARL4A (UniProt P40617)
inactive: bafetinib 0.145 | mubritinib 0.078

ASS1 (UniProt P00966)
inactive: [1] 0.033 | [2] 0.017 | [3] -0.079 | duvelisib 0.039 | gandotinib -0.014 | tozasertib -0.085 | [4] -0.062 | ispinesib -0.205 | bafetinib -0.113 | [8] -0.001 | nilotinib -0.017 | [5] 0.021 | dasatinib 0.013 | [6] -0.017 | [7] 0.093 | [9] 0.06 | tipifarnib 0.005 | mubritinib 0.009
